Screening results as filed in PubChem.
MmCpn inh: Inhibitors of TCP-1 ring complex (TRiC) of Methanococcus maripaludis (MmCpn): qHTS; Chaperonin Mm-Cpn (Methanococcus maripaludis); purified Mm-Cpn ATPase, ADP Transcreener TR-FRET; Potency, µM (top dose mostly 76.9 µM), without a hit: at the highest dose activity, negative = inhibition, usual class: inhibitors; 0.031% of 330,000 active; AID 504842, 2011; also: potency is read from the fitted curve at half-maximal effect; nearly all actives have a fitted effect of over 80% in size
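Inhibition of chaperonin ATP hydrolysis is measured as reduced ADP production, detected by competitive TR-FRET in which signal falls with ADP. Final enzyme 25 nM and ATP 10 uM, reacted 30 min at 37°C.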
Sfp PPTase inh: qHTS Assay for Inhibitors of Bacillus subtilis Sfp phosphopantetheinyl transferase (PPTase) | Potency, µM, without a hit: largest response in the series, negative = inhibition, actives largely listed as inhibitors | AID 1490, 2009 | 4'-phosphopantetheinyl transferase ffp (Bacillus subtilis), Q9F4F7 | Biochemical Sfp PPTase activity, qHTS | 3.5% of 310,000 active;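 also: the enzyme is Sfp with the accession as filed and its product quenches rhodamine fluorescence; potency is read from the fitted curve at half-maximal effect; 0% = enzyme reaction without inhibitor and -100% = no enzyme wells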
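Fluorescence-quenching assay: 15 nM Sfp-PPTase preincubated 15 min at room temperature with compound, then 5 uM rhodamine-CoA and 12.5 uM BHQ-2-labelled YbbR peptide added. Fluorescence (ex 525/em 598 nm) read at start and after 30 min; difference gives rate.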
PLK1 PBD inh: qHTS for Inhibitors of PLK1-PDB (polo-like kinase 1 - polo-box domain): Primary Screen | Serine/threonine-protein kinase PLK1 (Homo sapiens), P53350 | Plk1 PBD binding of FITC phosphopeptide, fluorescence polarization | Potency, µM, for inactives: max response, negative = inhibition, actives largely listed as inhibitors | 2.8% of 360,000 active | AID 720504, 2013; also: potency is read from the fitted curve at half-maximal effect; series mostly up to about 57 µM; nearly all actives have a fitted effect of over 65% in size
CCT modulator: High-Throughput Screening for Modulators of Cytosolic Chaperonin Activity. activity change, % (concentration not given with the values), hits read low. purified chaperonin ATPase assay, HTRF ADP detection, 30 min. 0.3% of 360,000 active; in the data active = activity change below about -30%
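First, chaperonin was dispensed at 40 nM or 20 nM final depending on batch activity. Next, compounds were pinned at 76 uM and ATP added at 10 uM. After 30 min at 37 °C, ADP detection reagents ran 30 min at ambient temperature.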
VDR inh: Inhibitors of the vitamin D receptor (VDR): qHTS. Vitamin D3 receptor (Homo sapiens), P11473. VDR-SRC2-3 peptide fluorescence polarization, 2 h. Potency, µM, for the others: max response, negative = inhibition, actives largely listed as inhibitors. 0.93% of 400,000 active. AID 504847, 2011; also: potency is read from the fitted curve at half-maximal effect
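Inhibition of the VDR/SRC2-3 peptide interaction is quantified by fluorescence polarization. Compounds (23 nl, pintool) incubate with the reagents for 2 hours at ambient room temperature.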
G9a block: qHTS Assay for Inhibitors of Histone Lysine Methyltransferase G9a | Potency, µM (highest dose often 102 µM), inactives show at the highest dose activity, negative = inhibition, actives largely listed as inhibitors | 8.8% of 350,000 active | G9a H3K9 monomethylation, AlphaScreen, 2 h | Histone-lysine N-methyltransferase EHMT2 (Homo sapiens), Q96KQ7; also: potency is read from the fitted curve at half-maximal effect; nearly all actives have a fitted effect of over 75% in size
Target sequence (Q96KQ7 913-1193 limits assumed): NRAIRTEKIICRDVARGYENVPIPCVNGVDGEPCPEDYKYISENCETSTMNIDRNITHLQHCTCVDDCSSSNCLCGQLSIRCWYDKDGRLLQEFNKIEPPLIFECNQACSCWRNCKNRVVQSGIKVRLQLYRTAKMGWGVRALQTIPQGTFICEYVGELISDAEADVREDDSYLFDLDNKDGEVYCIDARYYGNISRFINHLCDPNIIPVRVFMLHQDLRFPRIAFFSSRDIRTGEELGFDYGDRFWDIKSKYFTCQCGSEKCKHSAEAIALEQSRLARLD
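Using a bead-based AlphaScreen, monomethylated H3K9 product from 2 h room-temperature reactions (G9a 20 nM, peptide 500 nM, SAM 20 uM) was detected with 0.5 ug/mL rabbit anti-H3K9me1 antibody.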
Numbers without * were called inactive; ? = inconclusive; . = no result given; [ ] = remark or other dose. In the library only some 10% were active in any assay of this set; here they are far more common. Unless noted, calls follow the shape of the dose curve; as a rule, active = well fitted curve in the direction sought with a large enough effect; inconclusive = small, poorly fitted or top-dose-only effect, or another doubt; inactive = no such curve, though single readings can be large; an effect the other way counts as inactive or inconclusive. Unless noted, % is scaled to controls: 0 for no effect and ±100 for the full control effect.

SMILES | MmCpn inh | Sfp PPTase inh | PLK1 PBD inh | CCT modulator | VDR inh | G9a block
COc1ccc(C2/C=C\CN(C(=O)c3ccccc3)C(C)C(=O)N2Cc2ccc(F)cc2)cc1 (stereo not drawn) | . | -6% | . | . | -27% | .
Cc1cc(=O)[nH]c2nnc(SCc3cccc(F)c3)n12 | . | . | . | . | 2% | 1%[59 µM]
CCOCCCNC(=S)N1CCN(CC)CC1 | -2% | -2% | -14% | -1 | -12% | 22µM*
Cc1nn(-c2ccccc2)c2c1cc1c(=O)n(C)c(=O)nc-1n2-c1ccccc1F | -2% | 4% | -3% | 0 | 4% | 32µM*
Cc1ccc(C(=O)NCC(=O)OCc2c(F)cccc2Cl)cc1 | 0% | . | -1% | 2 | 0% | 0%
COc1ccc(/C=C(/NC(=O)c2ccc([N+](=O)[O-])cc2)C(=O)NCCCN(C)C)cc1 | -3% | -5% | -4% | 1 | -19% | -5%
Cc1nc(SCC(=O)N2c3ccccc3NC(=O)CC2C)c2c(C)c(C)sc2n1 (stereo not drawn) | -3% | . | -26% | -3 | -22% | 45µM*
CCC(C)NC(=O)Cn1c(=O)n(-c2ccc(OC)c(OC)c2)c(=O)c2ccccc21 (stereo not drawn) | . | . | . | . | 28% | -5%[59 µM]
O=C1/C(=C/c2ccccc2F)SC(=S)N1CC(=O)N1CCCCC1c1cccnc1 (stereo not drawn) | 1% | -20% | -8% | 2 | -5% | 5µM*
CCOC(=O)CN(C)C(=O)C1CC(CO[Si](C)(C)C(C)(C)C)=CN1C(=O)OC(C)(C)C (stereo not drawn) | . | 0% | . | . | 2% | .
COCCCN1CN(S(=O)(=O)c2ccc(C)cc2C)c2nc3ccccc3nc21 | -4% | -12% | -16% | 0 | 0% | 32µM*
COc1ccccc1C1C(C#N)=C(N)Oc2cc(C)n(Cc3ccccn3)c(=O)c21 (stereo not drawn) | ? | 50µM* | -7% | -1 | 16% | 35µM*
CCOC(=O)c1cnc2c(ccc3ccccc32)c1Nc1ccc(OC)c(OC)c1 | . | . | . | . | 7% | 8.9µM*
COc1cc(C(=S)N2CCOCC2)cc(OC)c1OC(=O)c1ccccc1[N+](=O)[O-] | -1% | 8% | -16% | 0 | -10% | ?
O=C(CCc1nc2ccccc2[nH]1)N1CCN(C(=O)c2ccco2)CC1 | 0% | 6% | -2% | 2 | -1% | -47%
Cc1cccc(-c2csc(N3CCC(C(N)=O)CC3)n2)c1 | -1% | . | . | . | . | .
O=C(Nc1nc2cc3c(cc2s1)OCCO3)c1ccco1 | 0% | -4% | 1% | -2 | 3% | .
CCOC(=O)CCCc1ccc(/C(C)=N/NC(=S)NC)cc1 | 1% | 4% | -11% | -1 | -7% | -46%
CN(C)c1ccc(CNC(=O)Cc2ccc(NC(=O)N3CCCCc4ccccc43)cc2)cc1 | . | . | . | . | 16% | 13µM*
CN(c1ccccc1)S(=O)(=O)c1cccc(NC(=O)CN2C(=O)NC3(CCCC3)C2=O)c1 | 1% | . | -3% | -1 | 2% | 56µM*
CCCCOC(=O)CCNc1n[nH]c(=O)[nH]c1=O | 3% | 4% | 0% | 1 | -7% | 13%[59 µM]
O=[N+]([O-])c1ccc(C2=NN(c3ccccc3)C(c3ccco3)C2)cc1 (stereo not drawn) | -2% | -21% | 27% | 2 | -2% | ?
COc1cc(OC)cc(C(=O)N[C@H](C(=O)Nc2nc3ccc(S(C)(=O)=O)cc3s2)C(C)C)c1 | -5% | -8% | 4% | 1 | 2% | 40µM*
OC(CNCC1COc2ccccc2O1)COCc1cccs1 (stereo not drawn) | 0% | -24% | -12% | 3 | 16% | 8.9µM*
